{
  "source": "PubChem BioAssay AID652010",
  "about": "(The Scripps Research Institute Molecular Screening Center, 2013)",
  "note": "The campaign covered roughly 370,000 compounds. About 4,100 (1.1%) were called active. This is one part of a sample in which actives are shown more often than they occur.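 Rule for the calls: active = inhibition above the mean over all tested compounds plus 3 SD (cut at about 3.6% in these data); inactive = the rest.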",
  "data": [
    {"assay": "relief of DAX-1 repression of SF-1 activity – cell-based, luminescence, SF-1 (NR5A1), full-length DAX-1, primary screen (AID 652010);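 note: 0% = DAX-1 cells with DMSO and 100% = cells lacking DAX-1 with DMSO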", "settings": "HEK293T StAR-luciferase reporter, SF-1/DAX-1 repression relief; at 6.8 µM; hits give high values", "values": [
      {"smiles": "Cc1ccc(S(=O)(=O)N(NC2=NS(=O)(=O)c3ccccc32)C(=O)c2ccccc2)cc1", "inhibition": "0.29% (inactive)"},
      {"smiles": "O=C(c1cnn(-c2ccc(Cl)cc2)c1)c1ccccc1O", "inhibition": "6.14% (active)"},
      {"smiles": "C[C@H]1[C@H](c2ccccc2)Oc2cc(Br)ccc2S(=O)(=O)N1Cc1cccc(F)c1", "inhibition": "-0.98% (inactive)"},
      {"smiles": "COc1cccc(-c2cnc(OC(C)(C)C)nc2OC(C)(C)C)c1", "inhibition": "-0.07% (inactive)"},
      {"smiles": "COC(=O)[C@]12C[C@H](CC(=O)N3CCOCC3)C(=O)N(Cc3ccc(Cl)cc3Cl)C1=C[C@H](C(C)C)O[C@@H]2C1CC1", "inhibition": "-0.52% (inactive)"},
      {"smiles": "CC(C)c1ccc(NS(=O)(=O)c2cn(C)c(=O)n(C)c2=O)cc1", "inhibition": "1.86% (inactive)"},
      {"smiles": "O=C(CSc1nnc2n1CCCN2)c1ccccc1", "inhibition": "0.61% (inactive)"},
      {"smiles": "O=C(N/N=C/c1ccsc1)c1cc(O)cc(O)c1", "inhibition": "-0.09% (inactive)"},
      {"smiles": "O=C(NC1CCCCN(Cc2cccc(C(F)(F)F)c2)C1=O)c1ccccc1I", "note": "(configuration not stated)", "inhibition": "-0.84% (inactive)"},
      {"smiles": "O=C(OC12CCCN(C1)/C(=C/c1ccccc1)C2)c1ccco1", "note": "(configuration not stated)", "inhibition": "0.04% (inactive)"},
      {"smiles": "CS(=O)(=O)N(CC(=O)N/N=C/c1ccccn1)c1ccc(Oc2ccccc2)cc1", "inhibition": "-0.11% (inactive)"},
      {"smiles": "Cn1c(SCC(=O)Nc2cccc(NC(=O)c3cccs3)c2)nnc1-c1ccncc1", "inhibition": "-0.42% (inactive)"},
      {"smiles": "Cc1ccccc1NC(=O)C1CCN(c2ncccn2)CC1", "inhibition": "-0.57% (inactive)"},
      {"smiles": "CNCC(O)c1ccc(O)c(O)c1", "note": "(configuration not stated)", "inhibition": "5.84% (active)"},
      {"smiles": "O=C(Nc1ccccc1)N1CCN(Cc2nc3ccccc3c(=O)[nH]2)CC1", "inhibition": "-0.16% (inactive)"},
      {"smiles": "COc1ccccc1-c1nnc(NC(=O)c2ccc3ncsc3c2)o1", "inhibition": "0.87% (inactive)"},
      {"smiles": "O=C1c2ccccc2C(c2nc3ccccc3[nH]2)N1c1ccccc1", "note": "(configuration not stated)", "inhibition": "-1.53% (inactive)"},
      {"smiles": "COCCNC(=S)N(C)[C@H]1C[C@H]2c3[nH]c4ccccc4c3CCN2C[C@H]1[C@H](C)O", "inhibition": "1.22% (inactive)"},
      {"smiles": "COc1cc(/C(=C/c2ccccc2)c2ccccc2)c2c(c1)oc1ccccc12", "inhibition": "-0.21% (inactive)"},
      {"smiles": "O=C(CC1C(=O)NCCN1Cc1ccc(-c2ccccc2)cc1)NCC1CCOCC1", "note": "(configuration not stated)", "inhibition": "-0.29% (inactive)"},
      {"smiles": "Clc1ccc(Nc2nc(-c3cccs3)cs2)nc1", "inhibition": "5.93% (active)"},
      {"smiles": "Cc1sc2ncnc(N3CCC(C(=O)Nc4nc5ccc(Cl)cc5s4)CC3)c2c1C", "inhibition": "4.32% (active)"},
      {"smiles": "CCOC(=O)[C@]12CCCC3=C1N(CCC3)C(=O)[C@@H](CC(=O)NCC13CC4CC(CC(C4)C1)C3)C2", "inhibition": "-1.84% (inactive)"},
      {"smiles": "COc1ccc(C2CC=C(C(=O)O)C(c3ccccc3F)N2S(=O)(=O)c2ccc(C)cc2)cc1OC", "note": "(configuration not stated)", "inhibition": "0.7% (inactive)"},
      {"smiles": "COC(=O)[C@]12C[C@H](CC(=O)NCCc3ccccc3OC)C(=O)N(Cc3ccco3)C1=C[C@H](C(C)C)O[C@@H]2C1CC1", "inhibition": "-0.45% (inactive)"},
      {"smiles": "CCOc1ccc(NC(=O)N(CCC(C)C)C(C)c2ccco2)cc1", "note": "(configuration not stated)", "inhibition": "-0.03% (inactive)"},
      {"smiles": "O=C(CSc1nnc(-c2ccccn2)n1-c1ccccc1)Nc1ccc2cn[nH]c2c1", "inhibition": "-1.05% (inactive)"},
      {"smiles": "COC(=O)c1cccc(Cn2ccc3ccc(-c4ccc5ccn(C(=O)C6CCCCC6)c5c4)cc32)c1", "inhibition": "0.41% (inactive)"},
      {"smiles": "CC[C@]12c3[nH]c4cc(CCC(=O)N(C)C)ccc4c3CCN1C(=O)[C@@H](CC(=O)NCCCn1ccnc1)C[C@@H]2C(=O)N1CCN(C(=O)C2CC2)CC1", "inhibition": "-0.23% (inactive)"},
      {"smiles": "CCCCOc1ccc(-c2nnc(-c3ccco3)o2)cc1", "inhibition": "4.13% (active)"},
      {"smiles": "Cc1ccc(Nc2c(F)c(F)c(F)c(F)c2C(=O)O)c(C)c1", "inhibition": "0.38% (inactive)"},
      {"smiles": "CCc1cc(C(=O)N(CC)CC(=O)Nc2c(F)cccc2F)sc1C", "inhibition": "-0.69% (inactive)"},
      {"smiles": "Cc1csc(SCC(=O)Nc2sccc2C#N)n1", "inhibition": "10.3% (active)"},
      {"smiles": "CN(C)CC(=O)N[C@@H]1C[C@@H]2O[C@H](CO)CC[C@@H]2O[C@@H]1CCc1ccc(C#Cc2ccccc2)cc1", "inhibition": "-1.24% (inactive)"},
      {"smiles": "COc1cccc(-c2nc3cc(C)ccc3o2)c1", "inhibition": "4.5% (active)"},
      {"smiles": "CCCOc1ccc(-c2c(C(=O)N/N=C/c3ccco3)nnn2-c2nonc2N)cc1", "inhibition": "-0.59% (inactive)"},
      {"smiles": "CC(C)(C)C1CCC(=NNC(=O)c2ccc(Br)o2)CC1", "note": "(configuration not stated)", "inhibition": "2.87% (inactive)"},
      {"smiles": "CCOC(=O)/C=C/c1ccccc1O", "inhibition": "0.4% (inactive)"},
      {"smiles": "O=C(OC12CCCN(C1)/C(=C/c1cccnc1)C2)C1CCCC1", "note": "(configuration not stated)", "inhibition": "-1.73% (inactive)"},
      {"smiles": "CCc1ccc(CN2C(=O)c3ccccc3C2C(=O)NCC2CCCO2)cc1", "note": "(configuration not stated)", "inhibition": "-0.05% (inactive)"},
      {"smiles": "O=C(Nc1ncccc1O)c1ccc(S(=O)(=O)N2CCCC2)cc1", "inhibition": "10.9% (active)"},
      {"smiles": "COC(=O)C1CN(CC(C)C)CCS(=O)(=O)N1Cc1ccc(F)cc1", "note": "(configuration not stated)", "inhibition": "-0.94% (inactive)"},
      {"smiles": "COc1ccc(-n2c(COc3ccc(C)cc3)nnc2SCC(=O)Nc2ccc(Oc3ccccc3)cc2)cc1", "inhibition": "-1.51% (inactive)"},
      {"smiles": "CC(CNC(=O)c1ccc(N)cc1)NC(=O)c1ccc(N)cc1", "note": "(configuration not stated)", "inhibition": "0.06% (inactive)"},
      {"smiles": "CC(OC(=O)CCCOc1ccccc1)C(=O)Nc1ccc(Cl)cn1", "note": "(configuration not stated)", "inhibition": "3.13% (inactive)"},
      {"smiles": "O=C(CNC(=O)c1ccc2ccccc2c1)Nc1ncccc1O", "inhibition": "1.3% (inactive)"},
      {"smiles": "Cc1ccc(C(=O)Nc2nnc(C3=COCCO3)o2)cc1C", "inhibition": "1.49% (inactive)"},
      {"smiles": "O=c1c(-c2ccccc2)coc2cc(O)ccc12", "inhibition": "3.75% (active)"},
      {"smiles": "CCC1CCc2c(sc(NC(C)=O)c2C#N)C1", "note": "(configuration not stated)", "inhibition": "-0.35% (inactive)"},
      {"smiles": "CCOC(=O)C(=O)N(Cc1ccccc1)c1ccccc1C(=O)Nc1cc(OC)ccc1OC", "inhibition": "-0.54% (inactive)"},
      {"smiles": "O=C(c1cc(-c2cccs2)on1)N1CCCCC1", "inhibition": "4.8% (active)"},
      {"smiles": "COc1ccc(-n2c(SCC(=O)Nc3ccc4c(c3)OCCO4)nnc2-c2ccc(Cl)cc2)cc1", "inhibition": "0.07% (inactive)"}
    ]}
  ]
}
